Here are results for 13 compounds from PubChem BioAssay (EPA / NIEHS).

SMILES strings stand for the structures. Where “and” joins values, the source holds several entries; their conditions need not be identical. Identical values can stand only once. Records with an inconclusive call do not appear. Some compounds were tested as several samples or in several runs, with calls that do not always agree. Calls of active or inactive are those of the source. How the source made its calls, unless noted: active means hit-call score of the fitted dose curve at least 0.9, where 1 is the maximum; inactive means score below 0.9.

Test [1] in a line: ATG_TCF_b_cat_CIS: Attagene CIS-FACTORIAL HepG2 Assay for human T-Cell-Factor with beta-catenin (TCF/b-cat) (AID 2282965). The settings on record: HepG2 TCF/beta-catenin cis-reporter transcription, actives raise or lower the signal. An outline of the steps: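 Using capillary electrophoresis as the read-out, labelled reporter cDNA fragments from transiently transfected HepG2 were sized and quantified. Exposure lasted 24 hours; activity in either direction was referenced to DMSO.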

Test [2] is described as follows: ATG_TAL_CIS: Attagene CIS-FACTORIAL HepG2 Assay for human TAL Basal Promoter (AID 2282966).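 Further: background control endpoint measuring basal TAL promoter reporter mRNA not a specific factor.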 The settings on record: HepG2 Attagene cis-factorial TAL promoter reporter; actives raise or lower the signal. In a few lines: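 After 24 hours of chemical exposure, transfected HepG2 cells yielded RNA that was converted to 6-FAM-labelled, HpaI-digested reporter fragments for capillary electrophoresis. Values derive from bidirectional fitting against DMSO controls.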

Test [3] is described as follows: ATG_TGFb_CIS: Attagene CIS-FACTORIAL HepG2 Assay for human Transforming Growth Factor (TGF) (AID 2282967). The settings on record: HepG2 Attagene CIS TGFb reporter, mRNA transcription; actives raise or lower the signal. An outline of the steps: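 HepG2 cells transiently transfected with cis-promoter-driven multiple reporter units measure endogenous TF activity; reporter mRNA quantified at 24 h by RT-PCR, FAM labeling, HpaI digestion and capillary electrophoresis. Bidirectional fit vs DMSO.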

Test [4] deals with Nuclear receptor subfamily 1 group I member 3 (Homo sapiens) (UniProt Q14994). Description: ATG_CAR_TRANS: Attagene TRANS-FACTORIAL HepG2 Assay for human Constitutive Androstane Receptor (CAR) (AID 2282969; active means hit-call score of the fitted dose curve at least 0.9, where 1 is the maximum;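 further: activators raise reporter mRNA above DMSO so AC50 marks induction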). The settings on record: HepG2 Attagene TRANS-FACTORIAL CAR reporter. An outline of the steps:
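Steps: transient transfection of HepG2 with multiple GAL4-UAS reporter units; 24 h compound incubation; RNA isolation, RT-PCR, 6-FAM primer extension, HpaI digest; capillary electrophoresis. Gain-of-signal relative to DMSO negative control.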

Test [5] concerns the target Estrogen receptor (Homo sapiens) (UniProt P03372). Description: ATG_ERa_TRANS: Attagene TRANS-FACTORIAL HepG2 Assay for human Estrogen Receptor alpha (ERa) (AID 2282970; active means hit-call score of the fitted dose curve at least 0.9, where 1 is the maximum). The following applies: HepG2 Attagene TRANS ERa GAL4 reporter, mRNA. An outline of the steps: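 Liver-derived HepG2 cells expressing chimeric nuclear receptor-Gal4 proteins from transient transfection were exposed for 24 hours. Gain of reporter mRNA signal versus DMSO, read by capillary electrophoresis of FAM-labelled PCR products, was recorded.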

Test [6] addresses Steroid hormone receptor ERR1 (Homo sapiens) (UniProt P11474). Description: ATG_ERRa_TRANS: Attagene TRANS-FACTORIAL HepG2 Assay for human Estrogen-Related Receptor alpha (ERRa) (AID 2282971; active means hit-call score of the fitted dose curve at least 0.9, where 1 is the maximum). The settings on record: HepG2 Attagene TRANS reporter, ERRa transactivation. In a few lines: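 Reporter transcript induction was quantified by RT-PCR and capillary electrophoresis of FAM-labelled, HpaI-cut products after 24 h treatment of HepG2 cells carrying transiently transfected GAL4-UAS reporter units and an exogenous ERRa-Gal4 fusion; activity scored as increase over DMSO.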

Test [7] addresses X-box-binding protein 1 (Homo sapiens) (UniProt P17861). Description: ATG_Xbp1_CIS: Attagene CIS-FACTORIAL HepG2 Assay for human X-box Binding Protein 1 (XBP1) (AID 2282972). The settings on record: HepG2 XBP1 cis-element reporter, Attagene multiplex; actives raise or lower the signal. In a few lines:
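Changes in reporter transcript abundance, read by RT-PCR and capillary electrophoresis, reflect endogenous transcription factor activity. Transfected HepG2 cells received compound for 24 hours; DMSO defined baseline for bidirectional analysis.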

In test [8] the target is Androgen receptor (Homo sapiens) (UniProt P10275). Description: ATG_AR_TRANS: Attagene TRANS-FACTORIAL HepG2 Assay for human Androgen Receptor (AR) (AID 2282973; active means hit-call score of the fitted dose curve at least 0.9, where 1 is the maximum). The following applies: HepG2 Attagene TRANS-FACTORIAL AR reporter transcription. As to the method:
ATG_TRANS is a cell-based, multiplexed-readout assay that uses HepG2, a human liver cell line, with measurements taken at 24 hours after chemical dosing in a 24-well plate.ATG_AR_TRANS is one of 30 assay component(s) measured or calculated from the ATG_TRANS assay. It is designed to make measurements of mRNA induction, a form of inducible reporter, as detected with fluorescence intensity signals by Reverse transcription polymerase chain reaction (RT-PCR) and Capillary electrophoresis technology.Data from the assay component ATG_AR_TRANS was analyzed into 1 assay endpoint. This assay endpoint, ATG_AR_TRANS, was analyzed in the positive analysis fitting direction relative to DMSO as the negative control and baseline of activity. Using a type of inducible reporter, measures of mRNA for gain-of-signal activity can be used to understand the reporter gene at the transcription factor-level as they relate to the gene AR. Furthermore, this assay endpoint can be referred to as a primary readout, because this assay has produced multiple assay endpoints where this one serves a reporter gene function. To generalize the intended target to other relatable targets, this assay endpoint is annotated to the nuclear receptor intended target family, where the subfamily is steroidal.
Human liver HepG2 cells are transiently transfected with multiple reporter transcription units (MRTUs) in 6-well plates using FuGene 6 reagent (Roche; 3 ml FuGene/1 mg DNA). The MRTU constructs are regulated by a cis-regulating element (promoter). […] A major difference between the CIS and TRANS system is that in CIS activities of endogenous TFs are measured, whereas the TRANS assay evaluates changes in activities of exogenous, chimeric NR-Gal4 proteins. […] At the end of 24 hour incubation, total RNA was isolated using TriZol reagent (Invitrogen). The isolated RNA is then reverse-transcribed using oligo(dT) primer and Mo-MLV reverse transcriptase (Invitrogen) with DNAse I (Ambion) treatment for 30 min. The one-tenth of the produced cDNA was amplified by PCR using Taq DNA polymerase (Invitrogen) and two reporter sequence-specific primers. The PCR products were fluorescently labeled by primer extension with 6-arboxyfluorescein (6-FAM) 5'-labeled reporter sequence-specific primer (2 min at 95 C, 20 s at 68 C and 10 min at 72 C) and these products were digested with 5U of HpaI (New England Biolabs) for 2h at 37 C. The fragments were purified using Qiaquick PCR columns (Qiagen), analyzed on an ABI 3130xL genetic analyzer (Applied Biosystems) with peak positions identified by using a set of X-rhodamine (ROX)-labeled MapMarker1000 molecular weight standards (BioVentures). The raw capillary electrophoresis data was processed using Attagraph software (Attagene).

Test [9] is described as follows: ATG_M_19_TRANS: Attagene TRANS-FACTORIAL HepG2 Assay for M19 Transcription Factor (Internal Marker) (AID 2282974; active means hit-call score of the fitted dose curve at least 0.9, where 1 is the maximum). The following applies: HepG2 Attagene TRANS-FACTORIAL M19 internal marker reporter. In a few lines:
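After transfection of HepG2 with GAL4-UAS-driven reporter constructs, cells are dosed for 24 h. Total RNA is reverse-transcribed, reporter sequences PCR-amplified and labelled, then HpaI-digested and sized by capillary electrophoresis.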

Test [10] in a line: ATG_VDRE_CIS: Attagene CIS-FACTORIAL HepG2 Assay for human Vitamin D Receptor Element (VDRE) (AID 2282968). The settings on record: HepG2 VDRE cis-reporter transcription, actives raise or lower the signal. An outline of the steps: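 Transfected HepG2 reporter cells, chemical treatment 24 h. RNA isolated, cDNA amplified with reporter-specific primers, products analysed by capillary electrophoresis. Endpoint fitted in both directions versus DMSO.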

Chain of Estrogen receptor (Homo sapiens) (P03372 whole entry, looked up, the tested form may be a part): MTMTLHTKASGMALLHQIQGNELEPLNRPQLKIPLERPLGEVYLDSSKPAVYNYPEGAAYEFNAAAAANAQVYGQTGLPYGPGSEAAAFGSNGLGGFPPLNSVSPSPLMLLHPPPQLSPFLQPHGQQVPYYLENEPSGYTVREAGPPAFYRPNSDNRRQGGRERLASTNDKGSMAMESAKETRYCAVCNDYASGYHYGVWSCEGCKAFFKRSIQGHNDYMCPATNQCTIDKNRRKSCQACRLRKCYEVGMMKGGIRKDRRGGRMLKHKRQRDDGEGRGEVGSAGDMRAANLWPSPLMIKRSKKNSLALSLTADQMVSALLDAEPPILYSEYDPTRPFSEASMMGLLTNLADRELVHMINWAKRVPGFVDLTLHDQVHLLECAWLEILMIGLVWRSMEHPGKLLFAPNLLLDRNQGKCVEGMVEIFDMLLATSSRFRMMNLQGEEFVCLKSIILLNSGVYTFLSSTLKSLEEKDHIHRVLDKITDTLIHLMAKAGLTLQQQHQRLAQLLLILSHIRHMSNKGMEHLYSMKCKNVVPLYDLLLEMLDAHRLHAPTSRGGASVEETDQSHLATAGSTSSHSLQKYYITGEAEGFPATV
Chain of Steroid hormone receptor ERR1 (Homo sapiens) (P11474 whole entry, looked up, the tested form may be a part): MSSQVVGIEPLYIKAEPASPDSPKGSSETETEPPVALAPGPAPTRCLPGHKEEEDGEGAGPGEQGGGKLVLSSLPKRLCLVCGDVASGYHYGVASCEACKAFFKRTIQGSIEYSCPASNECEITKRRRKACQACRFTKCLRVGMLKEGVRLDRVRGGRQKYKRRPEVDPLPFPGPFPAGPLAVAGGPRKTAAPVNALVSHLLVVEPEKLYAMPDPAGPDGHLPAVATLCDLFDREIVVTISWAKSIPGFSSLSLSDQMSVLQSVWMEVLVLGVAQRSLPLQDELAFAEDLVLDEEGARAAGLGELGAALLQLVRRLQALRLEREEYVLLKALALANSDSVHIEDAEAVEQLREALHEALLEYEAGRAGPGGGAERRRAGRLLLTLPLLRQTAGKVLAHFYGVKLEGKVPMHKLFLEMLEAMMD
Chain of Nuclear receptor subfamily 1 group I member 3 (Homo sapiens) (Q14994 whole entry, looked up, the tested form may be a part): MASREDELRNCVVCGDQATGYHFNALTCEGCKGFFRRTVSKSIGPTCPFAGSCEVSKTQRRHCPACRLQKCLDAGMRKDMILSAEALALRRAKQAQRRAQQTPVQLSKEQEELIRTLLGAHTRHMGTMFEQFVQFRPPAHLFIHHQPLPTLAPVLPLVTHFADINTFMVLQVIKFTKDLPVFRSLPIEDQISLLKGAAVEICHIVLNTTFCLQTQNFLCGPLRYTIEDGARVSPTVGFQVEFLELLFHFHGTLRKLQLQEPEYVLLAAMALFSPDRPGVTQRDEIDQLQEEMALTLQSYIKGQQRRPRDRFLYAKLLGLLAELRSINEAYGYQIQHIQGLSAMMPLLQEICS
Chain of X-box-binding protein 1 (Homo sapiens) (P17861 whole entry, looked up): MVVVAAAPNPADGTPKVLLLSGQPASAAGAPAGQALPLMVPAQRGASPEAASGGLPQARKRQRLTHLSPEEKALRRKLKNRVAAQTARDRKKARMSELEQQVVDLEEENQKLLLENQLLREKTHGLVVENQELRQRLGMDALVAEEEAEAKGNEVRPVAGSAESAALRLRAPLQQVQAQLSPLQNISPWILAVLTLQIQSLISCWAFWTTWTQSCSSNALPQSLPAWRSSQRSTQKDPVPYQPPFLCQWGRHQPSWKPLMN
Chain of Androgen receptor (Homo sapiens) (P10275 whole entry, looked up): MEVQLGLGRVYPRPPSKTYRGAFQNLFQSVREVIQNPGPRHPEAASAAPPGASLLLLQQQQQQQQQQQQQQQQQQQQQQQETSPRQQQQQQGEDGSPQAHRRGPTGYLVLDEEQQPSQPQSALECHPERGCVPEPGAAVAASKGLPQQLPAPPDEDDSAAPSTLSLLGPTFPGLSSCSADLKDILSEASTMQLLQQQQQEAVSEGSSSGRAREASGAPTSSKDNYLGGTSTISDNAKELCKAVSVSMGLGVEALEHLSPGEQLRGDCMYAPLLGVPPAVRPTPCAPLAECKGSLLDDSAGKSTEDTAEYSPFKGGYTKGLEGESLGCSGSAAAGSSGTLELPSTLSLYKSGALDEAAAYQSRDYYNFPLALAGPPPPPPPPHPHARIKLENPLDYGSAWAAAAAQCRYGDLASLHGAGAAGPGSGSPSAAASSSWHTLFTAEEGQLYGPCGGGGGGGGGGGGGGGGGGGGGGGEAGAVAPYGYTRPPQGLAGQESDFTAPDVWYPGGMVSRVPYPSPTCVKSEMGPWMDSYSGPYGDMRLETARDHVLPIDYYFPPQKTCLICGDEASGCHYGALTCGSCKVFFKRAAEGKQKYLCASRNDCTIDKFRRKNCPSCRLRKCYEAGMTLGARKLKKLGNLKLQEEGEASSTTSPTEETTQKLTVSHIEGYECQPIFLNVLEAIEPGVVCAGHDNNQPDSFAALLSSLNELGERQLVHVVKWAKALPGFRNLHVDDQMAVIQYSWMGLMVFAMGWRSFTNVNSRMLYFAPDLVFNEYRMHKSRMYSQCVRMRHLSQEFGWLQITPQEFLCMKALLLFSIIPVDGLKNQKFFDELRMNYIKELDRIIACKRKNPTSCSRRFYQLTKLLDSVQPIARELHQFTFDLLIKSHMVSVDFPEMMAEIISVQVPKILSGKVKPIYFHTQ

With `COc1cc(OC)nc(NC(=O)NS(=O)(=O)c2cc(NC=O)ccc2C(=O)N(C)C)n1`, the result in [1], in test [2], in test [3], in [4], in test [5] and in test [6] was inactive. Also, the result in [7], in test [8] and in [9] was inactive.
With `N#CN`, the compound was classed as inactive in [1], in [2], in test [3], in [4], in test [5] and in test [7].
Turning to `O=C(O)C(F)(F)C(F)(F)C(F)(F)C(F)(F)C(F)(F)C(F)(F)C(F)(F)F`, the AC50 in test [1] was 221 µM (active) and 231 µM (active). The outcome in test [1], in [2], in test [3], in test [7] and in [9] was inactive.
In the case of `CNC(=O)/C=C(\C)OP(=O)(OC)OC`, the result in [1], in [2], in test [3], in test [10], in test [4] and in test [5] was inactive. In addition, in test [7], the compound was called inactive.
As for `CCCN(CCC)c1c([N+](=O)[O-])cc(C(F)(F)F)cc1[N+](=O)[O-]`, the result in test [1], in [2], in [3], in test [4], in test [7] and in test [9] was inactive. Moreover, the AC50 was 13.4 µM (active) in test [10] and 35.9 µM (active) in [5].
On to `CNC(=O)CSP(=S)(OC)OC`, for which the compound was classed as inactive in [1], in [2], in test [3], in test [4], in [5] and in test [7].
`Clc1ccccc1-c1nnc(-c2ccccc2Cl)nn1`: the compound was classed as inactive in [1], in [2], in test [3], in test [10], in test [4] and in test [5]. Also, the compound was called inactive in test [7] and in test [9].
Take `CC1(C)C(C=C(Cl)Cl)C1C(=O)OC(C#N)c1ccc(F)c(Oc2ccccc2)c1` (configuration not stated): the call in test [1], in test [2], in test [3], in test [4], in test [5] and in [6] was inactive. Moreover, the compound was called inactive in test [7] and in test [9].
On to `CCOCN(C(=O)CCl)c1c(C)cccc1CC`, for which the call in test [1], in [2], in test [3], in test [10], in test [4] and in [5] was inactive. In addition, the call in test [6], in test [7] and in test [9] was inactive.
For the compound `O=C1c2ccccc2C(=O)N1SC(Cl)(Cl)Cl`, the compound was called inactive in test [1], in [2], in test [3], in [10], in test [4] and in test [5]. In addition, the call in test [7] and in test [9] was inactive.
Take `Oc1cc(Cl)ccc1Oc1ccc(Cl)cc1Cl`: the AC50 in test [1] is 11.1 µM (active) and 19.2 µM (active) and 14.4 µM (active); in test [2] it was 11.1 µM (active); in [7] it was 11.3 µM (active) [middle of 7 runs]. Further, the outcome in [1], in test [2], in test [3], in [4], in test [6] and in [7] was inactive. Further, the outcome in [9] was inactive.
In the case of `C[C@H]1[C@H](c2ccc(Cl)cc2)SC(=O)N1C(=O)NC1CCCCC1`, the compound was called inactive in [1], in test [2], in test [3], in test [4], in [5] and in test [7].
Consider `COP(=S)(OC)Oc1ccc(SC)c(C)c1`, for which the call in test [1], in [2], in test [3], in [4] and in test [7] was inactive. Further, in test [5], the AC50 is 18.8 µM (active).

The AC50 is the concentration at which the activity in the assay is half-maximal.
